From PubChem BioAssay
Tgondii IFNg: inhibitors of Toxoplasma gondii growth with IFN-gamma. Toxoplasma gondii growth in IFN-gamma-treated host cells; hits give low values. activity change, negative = inhibition, % (concentration not given with the values). actives 3.8% (n = 69,000). AID 1259416; in the data active = activity change below about -70%, passing the limit was not always enough;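 also: host cells are HeLa cells infected with Toxoplasma gondii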
Active calls of the source: *; i = inactive; ! = a repeat was not active. The entries come from a sample that favours hits as a whole.

SMILES	Tgondii IFNg
Cc1ccc(C(C)NC(=O)Cn2ncc3c(N4CCOCC4)ncnc32)cc1C (configuration not stated)	179
Cc1oc(-c2ccccc2Cl)nc1Cn1cnc2nc3c(cc2c1=O)CC(C)CC3 (configuration not stated)	47
Cc1cc(C)c(S(=O)(=O)N2CCc3nc(-c4ccccc4)sc3C2)cc1C	-89*
CC[C@H](C)[C@@H]([C@@H](CC(=O)N1CCC[C@H]1[C@H](OC)[C@@H](C)C(=O)N[C@@H](Cc1ccccc1)c1nccs1)OC)N(C)C(=O)[C@@H](NC(=O)[C@H](C(C)C)N(C)C)C(C)C	-84*
COC(=O)C1=C(C)NC(C)=C([N+](=O)[O-])[C@H]1c1ccccc1C(F)(F)F	-34
C[C@@H]1CCCCO[C@H](CN(C)C(=O)Nc2ccc(C(F)(F)F)cc2)[C@H](C)CN([C@H](C)CO)C(=O)c2cc(NS(=O)(=O)c3cn(C)cn3)ccc2O1	-83*
Cc1cc(C)n2nc(C(=O)N3CCCC4(C3)C(=O)Nc3ccccc34)cc2n1 (configuration not stated)	-25
Cc1cc(C)cc(C(=O)NCCc2csc(-c3ccc(F)cc3)n2)c1	-82*
Cc1ccc(C2c3[nH]c4ccccc4c3CCN2C(=O)c2cccs2)cc1 (configuration not stated)	-64
O=C(Sc1ccc(Cl)cc1)c1ccc(-c2cccs2)s1	-104*
Cc1nn(-c2ccccc2)nc1C(=O)Nc1nc(-c2ccc(F)c(F)c2)cs1	16
CN(C)C(=O)[C@H]1CC[C@H]2[C@@H](CCN2C(=O)N2CCCC2)O1	-19
COCc1ncn2c1CN(C(=O)c1occc1C)CC2	-1
Cc1cc(CN(C)CC(=O)NCCc2cccc(Cl)c2)n[nH]1	0
Cc1ccc(-c2nc(Cn3nnc(C(=O)NCc4ccc(F)cc4)c3C)c(C)o2)cc1	110
CN1CCC2(CN(C(=O)CCc3ccccc3)C2)OCC1C(=O)O (configuration not stated)	23
CC[C@@H](C(=O)C(C)[C@@H](O)[C@H](C)CCc1ccc(C)c(O)c1C(=O)O)C1OC(CC)(C2CC[C@](O)(CC)[C@H](C)O2)C[C@@H]1C (some centres not stated)	-74*
Cc1oc(-c2ccc(NC(=O)COc3ccccc3)cc2)nc1Cn1cccn1	56
CCc1ccc(-c2nccn2C(C)c2nc(C)cs2)o1 (configuration not stated)	-2
O=C(c1ccco1)N1CCN(C(=O)c2cc3cccnc3n(Cc3ccccc3)c2=O)CC1	-9
CCCCCC(=O)Nc1ccc2c(c1)Cc1ccccc1-2	71
COc1nc2c(c(-c3ccco3)c1C#N)Cc1cc(NC(C)=O)ccc1-2	8
O=C(c1ccncc1)N1CCC2(CC1)CC(Nc1ncccn1)C2	-3
CC(=O)c1c(C)cc(C)c(CN2CCC3(CC2)CNC(=O)C3)c1C	-3
CNCCCC12CCC(c3ccccc31)c1ccccc12	-79*!
SMILES	Tgondii IFNg
CCN(Cc1noc(CC(C)C)n1)C(=O)CC1COCCN1 (configuration not stated)	-44
O=C(CCn1c(=O)oc2ccccc21)Nc1ccc2c(c1)CN(Cc1ccccc1)C2	-6
COC(=O)C1(C)CCN(c2nc(-c3cccnc3)nc3c2cnn3C)CC1	-41
CCCCNC(=O)CCC1N=C2c3ccccc3N=C(SCc3ccc(Cl)cc3)N2C1=O (configuration not stated)	-21
CN(C)C1CCN(Cc2ccoc2)C(C(=O)O)C1 (configuration not stated)	-14
Cc1ccc(S(=O)(=O)N(C)C[C@H]2OCCCC[C@H](C)Oc3ccc(NC(=O)c4ccncc4)cc3C(=O)N([C@@H](C)CO)C[C@@H]2C)cc1	-98*
CCc1ccc(NC(=O)COc2nc(CC)nc3ccccc23)cc1	-1
CC(C)NC(=O)N(C)C[C@H]1Oc2ccc(NC(=O)c3ccncc3)cc2C(=O)N([C@@H](C)CO)C[C@@H]1C	0
COc1ccc(C(=O)N(c2ccc(Cl)cc2)C2(C(=O)NCc3ccccc3)CCN(C(C)=O)CC2)cc1	69
Cc1oc(-c2ccc(NC(=O)c3cc(F)ccc3Cl)cc2)nc1Cn1cccn1	-92*
Cc1cc(C(F)(F)F)nc(CCNC(=O)c2c(O)cccc2O)n1	-2
COc1ccc(OC)c(-n2c(/C=C/c3ccc4c(c3)OCO4)nc3ccccc3c2=O)c1	19
CCc1nc(OCC(=O)Nc2ccc(Cl)cc2Cl)c2ccccc2n1	0
CCOc1cc(CCC(=O)N2CCc3[nH]c4c(Cl)cccc4c3C2)on1	40
Cc1nc2c(c(=O)[nH]1)CSCC2	-46
CC1CCN(S(=O)(=O)c2ccc3c(c2)CCC(=O)N3CC(=O)Nc2ccc3c(c2)OCCO3)CC1	-88*
CCCc1cc(C(=O)N2CCCC(Cc3ccccc3-c3cccs3)(C(N)=O)C2)no1 (configuration not stated)	-10
C#CCN1C(C)=C(C(=O)OC)C(c2cccc([N+](=O)[O-])c2)C(C(=O)OCC)=C1C (configuration not stated)	15
Cc1cc(C)c2c(n1)sc1c3ccccc3c(N)nc12	-102*
Cc1cc(C(=O)N2CCOc3c(O)cc(-c4ccccc4C)cc3C2)no1	-63
CN1C(=O)c2cc(NC(=O)Nc3cccc(C#N)c3)ccc2OC[C@H]2O[C@@H](CC(=O)NCc3ccc(Cl)cc3)CC[C@@H]21	-5
CC(C)=CCc1c(O)cc2oc(C)cc(=O)c2c1O	2
COc1ccc(-c2nc3c(s2)CN(S(=O)(=O)c2cccc(F)c2)CC3)cc1OC	29
O=C(C[C@H]1CC[C@@H](NC(=O)c2cccnc2)[C@@H](CO)O1)NCc1ccc(Cl)c(Cl)c1	-35
O=C1NC(c2ccccc2)C12CCN(CCO)CC2 (configuration not stated)	28
SMILES	Tgondii IFNg
CC(C)CCCC1CN(C(=O)c2ccccc2-c2ncc[nH]2)CCO1 (configuration not stated)	10
CC(C)c1cc(C(=O)NCc2nc(Cc3cccs3)no2)n(C)n1	-83*
O=C(CCC1CCCC1)N1CCC2(CC1)Nc1ccc(Cl)cc1-n1cccc12	57
COc1ccc(OC)c(S(=O)(=O)NCCc2sc(-c3cccc(C)c3)nc2C)c1	10
Cc1ccccc1S(=O)(=O)NCC1CCN(Cc2nccn2C)C1 (configuration not stated)	-3
N[C@@H]1c2ccccc2C2(CCN(C(=O)c3cccnc3)CC2)[C@H]1O	-6
CN(C)C1CCN(Cc2ccsc2)C(C(=O)O)C1 (configuration not stated)	25
COc1cc(OC)c(NC(=O)NCC(c2cccnc2)c2cn(C)c3ccccc23)cc1Cl (configuration not stated)	i
CCOc1ccc(-c2nc(Cn3ccn4nc(-c5ccccc5)cc4c3=O)c(C)o2)cc1OC	86
CCOc1ccccc1CN(C)Cc1cc(-c2ccncc2)no1	21
CCOC(=O)c1[nH]ncc1-c1ccc(Cl)cc1Cl	-95*
Cn1c2ccccc2c2c3c(c4c5ccccc5n(CCC#N)c4c21)CNC3=O	-63
